From PubChem BioAssay (NCATS) come the findings set out here.

The subject of one assay is W2. Briefly: qHTS profiling for inhibitors of Plasmodium falciparum proliferation (AID 504749). Note: nearly all actives have a fitted effect of over 60% in size. The following applies: P. falciparum in erythrocytes, SYBR Green DNA, 72 h; series mostly up to 28.7 µM. The method, boiled down:
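Parasite proliferation within erythrocytes, 72 h exposure. Endpoint: SYBR Green I fluorescence after overnight lysis at room temperature. Controls: 0.29 uM artemisinin, DMSO.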

In a further assay the test system is CRL-7250. Briefly: Cytotoxic Profiling of Annotated Libraries Using Quantitative High-Throughput Screening (AID 1296008). For max response: % is set by controls: 0 for no effect and ±100 for the full control effect. Note: nearly all actives have a fitted effect of over 60% in size. Particulars: Five cell lines viability, CellTiter-Glo ATP luminescence, 48-72 h; max response: stronger effect = lower value. The method, boiled down:
(§1)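 Compounds were pin-transferred onto cells and incubated 48 or 72 hr at 37 degree Celsius, 95% humidity. CellTiter-Glo was added, plates sat 10 min at room temperature, then ATP-coupled luminescence was imaged as the viability read-out.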

Another assay relates to HEK293. Described as above. The following applies: Five cell lines viability, CellTiter-Glo ATP luminescence, 48-72 h; max response: stronger effect = lower value. The method, boiled down: as §1
The test system of assay [1] is HaCat. The description is as above. The following applies: Five cell lines viability, CellTiter-Glo ATP luminescence, 48-72 h; max response: stronger effect = lower value. The method, boiled down: as §1
Background: In ATP-based viability assays light output follows the ATP content of the culture.

In another assay the test system is KB-3-1. The description is as above. Particulars: Five cell lines viability, CellTiter-Glo ATP luminescence, 48-72 h; max response: stronger effect = lower value. A digest of the protocol: as §1
Assay [2] relates to NIH3T3. The description is as above. The following applies: Five cell lines viability, CellTiter-Glo ATP luminescence, 48-72 h; max response: stronger effect = lower value. The method, boiled down:
as §1

The next assay concerns MCC-13. Briefly: qHTS assay to identify novel small-molecules to repurpose for Merkel cell carcinoma treatment (AID 1296009). Note: nearly all actives have a fitted effect of over 60% in size. The following applies: MCC and control cell lines, CellTiter-Glo viability, 72 h; series mostly up to 46 µM. The method, boiled down: (§2)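 qHTS format: cells treated with library compounds in DMSO across 8 (NPC) or 11 (MIPE) concentrations. Readout after 72 hr at 37 degree celsius was CellTiter-Glo luminescence.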
A general note: Quantitative high-throughput screening tests each substance at several concentrations.

Another assay deals with MCC-26. Described as above. The following applies: MCC and control cell lines, CellTiter-Glo viability, 72 h; series mostly up to 46 µM. The method, boiled down: as §2
The test system of a further assay is MKL-1. The description is as above. The following applies: MCC and control cell lines, CellTiter-Glo viability, 72 h; series mostly up to 46 µM. A digest of the protocol:
as §2

The subject of a further assay is MKL-2. The description is as above. The following applies: MCC and control cell lines, CellTiter-Glo viability, 72 h; series mostly up to 46 µM. A digest of the protocol:
as §2

The test system of the next assay is UISO. Described as above. The following applies: MCC and control cell lines, CellTiter-Glo viability, 72 h; series mostly up to 46 µM. A digest of the protocol: as §2
The next assay concerns WaGa. The description is as above. The following applies: MCC and control cell lines, CellTiter-Glo viability, 72 h; series mostly up to 46 µM. A digest of the protocol: as §2
Another assay has as its system C33A. Briefly: Primary qHTS to identify gynecologic anti-cancer compounds using libraries of approved drugs and bioactive compounds (AID 1345084). Note: nearly all actives have a fitted effect of over 55% in size. Particulars: Gynecologic cancer cell panel viability, ATPlite luminescence, 48 h; series mostly up to 57.5 µM. The method, boiled down: (§3)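 Five-point cytotoxicity, 48 h drug exposure at 37 C, 5% CO2, on cells seeded 16 h beforehand. ATP content read by ATPlite luminescence.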

A further assay relates to CAOV3. The assay is described as above. Particulars: Gynecologic cancer cell panel viability, ATPlite luminescence, 48 h; series mostly up to 57.5 µM. The method, boiled down: as §3
A further assay deals with CASKI. Described as above. Particulars: Gynecologic cancer cell panel viability, ATPlite luminescence, 48 h; series mostly up to 57.5 µM. The method, boiled down:
as §3

In another assay the test system is Es-2. The description is as above. Particulars: Gynecologic cancer cell panel viability, ATPlite luminescence, 48 h; series mostly up to 57.5 µM. The method, boiled down:
as §3

The test system of a further assay is HeLa. The description is as above. Particulars: Gynecologic cancer cell panel viability, ATPlite luminescence, 48 h; series mostly up to 57.5 µM. A digest of the protocol: as §3
The test system of assay [3] is HACAT. Briefly: qHTS assay to identify novel small-molecules to repurpose for Merkel cell carcinoma treatment (AID 1296009). Note: nearly all actives have a fitted effect of over 60% in size. The following applies: MCC and control cell lines, CellTiter-Glo viability, 72 h; at 44.8 µM (top of the series) unless noted. A digest of the protocol:
as §2

Another assay concerns HEK293T. The description is as above. Particulars: MCC and control cell lines, CellTiter-Glo viability, 72 h; at 44.8 µM (top of the series) unless noted. The method, boiled down:
as §2

Assay [4] concerns NIH3T3. The description is as above. Particulars: MCC and control cell lines, CellTiter-Glo viability, 72 h; at 44.8 µM (top of the series) unless noted. A digest of the protocol:
as §2

Where “and” joins values, the source holds several entries; their conditions need not be identical. Identical values can stand only once. Records with an inconclusive call do not appear. A structure can be active in one record and inactive in another. Calls of active or inactive are those of the source. Calls come from the whole dose curve; as a rule, active = well fitted curve in the direction sought with a large enough effect; inconclusive = small, poorly fitted or top-dose-only effect, or another doubt; inactive = no such curve, though single readings can be large; an effect the other way counts as inactive or inconclusive.
Potency is the fitted concentration of half-maximal effect.

`CN(C)c1ccc(C(=C2C=CC(=[N+](C)C)C=C2)c2ccc(N(C)C)cc2)cc1`: the Potency in the assay on W2 is 0.12 µM (active); in the assay with CRL-7250 it was 211 nM (active) and 59 nM (active); in the assay with HEK293 it was 237 nM (active) and 105 nM (active); in the assay on HaCat [1] it was 1.06 µM (active) and 935 nM (active); in the assay on KB-3-1 it was 7.31 µM (active) and 93.5 nM (active); in the assay on NIH3T3 [2], 944 nM (active) and 372 nM (active). In addition, the Potency is 750 nM (active) and 743 nM (active) in the assay on MCC-13; 7.5 µM (active) and 4.69 µM (active) in the assay on MCC-26; 0.118 µM (active) in the assay with MKL-1; 94.4 nM (active) and 11.8 nM (active) with MKL-2; 841 nM (active) and 187 nM (active) with UISO; 596 nM (active) and 296 nM (active) with WaGa. Besides, the Potency is 10 µM (active) with C33A; 1.41 µM (active) with CAOV3; 1.12 µM (active) with CASKI; 1.78 µM (active) in the assay on Es-2; 2 µM (active) in the assay with HeLa.

As for `COC(=O)Nc1nc2ccc(Sc3ccccc3)cc2[nH]1`, the Potency entry in the assay on W2 is “inactive”. Further, the Potency in the assay with CRL-7250 is 2.37 µM (active); in the assay on HEK293 it was 473 nM (active) and 1.32 µM (active); in the assay on KB-3-1 it was 1.66 µM (active); in the assay on NIH3T3 [2] it was 668 nM (active); with MKL-2, 3.32 µM (active); with Es-2 it was 2.82 µM (active). Moreover, in the assay with HeLa, the Potency was 2.24 µM (active). In addition, in the assay with HaCat [1], the max response was -7.21% (inactive).

For `CNNCc1ccc(C(=O)NC(C)C)cc1`, the compound was classed as inactive in the assay with CRL-7250, with HaCat [1], in the assay with KB-3-1, in the assay on NIH3T3 [2], with HACAT [3] and in the assay on HEK293T. The result in the assay on NIH3T3 [4] was inactive. Also, the max response is -9.48% (inactive) in the assay with HaCat [1], -11.6% (inactive) with KB-3-1 and -4.42% (inactive) in the assay with NIH3T3 [2]. Further, the Potency entry in the assay on MCC-13, in the assay with MCC-26, with MKL-1, with MKL-2, in the assay on UISO and in the assay on WaGa was “inactive” in each case. The Potency entry in the assay with C33A, with CAOV3, with CASKI, in the assay on Es-2 and in the assay with HeLa was “inactive” each time.

With `C#CCN[C@@H]1CCc2ccccc21`, the Potency result in the assay on W2, in the assay on MCC-13, in the assay with MKL-1, in the assay on MKL-2, in the assay with UISO and with WaGa was “inactive” in each case. The Potency result with C33A, in the assay on CAOV3, in the assay on CASKI, in the assay on Es-2 and with HeLa was “inactive” throughout. For the same compound, the max response is -10.3% (inactive) and 4.11% (inactive) in the assay with CRL-7250; 0.653% (inactive) in the assay on HaCat [1]; -4.71% (inactive) with KB-3-1; 1.77% (inactive) in the assay with NIH3T3 [2]. For the same compound, the compound was called inactive with NIH3T3 [2], in the assay with HEK293T and with NIH3T3 [4].

On to `COc1ccc(C(=O)CC(=O)c2ccc(C(C)(C)C)cc2)cc1`, for which the max response with CRL-7250 is -14.9% (inactive) and 1.38% (inactive); with HaCat [1] it was -14.4% (inactive); with KB-3-1, -7.03% (inactive) and 3.76% (inactive); with NIH3T3 [2] it was -3.73% (inactive) and 2.63% (inactive). Moreover, the result in the assay with HaCat [1], in the assay with HACAT [3] and in the assay on HEK293T was inactive. Besides, the Potency entry in the assay with MCC-13, with MCC-26, in the assay with WaGa, in the assay on C33A, with CAOV3 and in the assay on CASKI was “inactive” each time. The Potency entry in the assay with Es-2 and with HeLa was “inactive” in each case. In addition, the Potency entry with MKL-1 is “inactive and 1.05 µM (active)”; in the assay on MKL-2 it was 0.935 µM (active); with UISO it was “inactive and 11.8 µM (active)”.
